The structures appear in SMILES notation. Inconclusive results are not listed. A call without a number means that no potency is given here. Active and inactive are the calls of the source. Calls come from the whole dose curve; as a rule, active = well fitted inhibition curve with a large enough effect in the repeat runs; inconclusive = weak or mixed curves; inactive = flat fitted curve, though single readings scatter.
Potency is the fitted concentration of half-maximal effect.

The nature of this test: qHTS assay to identify small molecule HDAC inhibitors (AID 1259364). Note: nearly all actives have a fitted effect of over 45% in size. The note with it: HCT-116 HDAC-Glo I/II luminescence, 2 h; series mostly up to 92.4 µM. An excerpt:
U.S. Tox21 Program National Center for Advancing Translational Sciences [NCATS] NIH Chemical Genomics Center [NCGC] U.S. Environmental Protection Agency [EPA] National Institutes of Environmental Health Sciences [NIEHS] National Toxicology Program [NTP] U.S. Food and Drug Administration [FDA] Tox21 Assay Overview: Histone deacetylases (HDACs) are a group of epigenetic enzymes that regulate gene expression by histone deacetylation. HDACs are capable of introducing epigenetic modifications and such aberrations contribute to the onset and progression of several human diseases, thus making HDACs a popular therapeutic target. For identifying endogenous class I/II HDAC inhibitors a homogenous, luminogenic HDAC I/II cell based assay was used to measure the relative activity of class I and II HDACs from cells. Wild type HCT-116 cells were used to screen Tox21 libraries for identifying class I/II HDAC inhibitors.
Tox21 Assay Protocol Summary: HCT-116 cells were dispensed at 1,500 per well in 5uL of culture medium into white solid bottom 1536-well plates (Greiner Bio-One, Monroe, NC) using a Multidrop Combi (Thermo Scientific, Waltham, MA) dispenser. The assay plates were incubated at 37 C and 5% CO2 for an overnight, and then 23nL of compounds dissolved in DMSO and positive control were transferred using a Pintool station (Wako, San Diego, CA). The assay plates were incubated at 37C and 5% CO2 for 2hr. After compound treatment, 4uL of HDAC-Glo reagent (Promega Corporation, Madison, WI) was added to each well of the assay plates using Flying Reagent Dispenser (FRD, Aurora Discovery, San Diego, CA) and incubated the assay plates at room temperature for 30min. The luminescence signal was quantified using a ViewLux plate reader (Perkin Elmer, Shelton, CT).
Regarding `On1ccccc1=S`, the Potency is 12.1 µM (active).

Consider `COc1ccc(-c2ccc3cc(C(=O)O)ccc3c2)cc1C12CC3CC(CC(C3)C1)C2`, for which the Potency entry was “inactive”.

In the case of `CCCCCCCC/C=C/CCCCCCCC1=NCCN1CCO`, the Potency result is “inactive”.

Consider `c1ccc(CSCc2ccccc2)cc1`, for which the Potency is 24.3 µM (active).

With `Oc1ccc2cc(SSc3ccc4cc(O)ccc4c3)ccc2c1`, the Potency result is “inactive”.

Turning to `CCCCN(CCCC)C(=O)N(CCCC)CCCC`, the Potency result is “inactive”.

`Cc1cc(O)c(C(C)(C)C)cc1Sc1cc(C(C)(C)C)c(O)cc1C`: the Potency entry was “inactive”.

For `C=C(C)C(=O)OCC(O)COc1ccc(C(C)(C)c2ccc(OCC(O)COC(=O)C(=C)C)cc2)cc1` (stereo not given), the Potency result was “inactive”.

On to `Clc1ccc2n[nH]nc2c1`, for which the Potency result is “inactive”.

`O=C1CCCc2c1cc1ccc3cccc4ccc2c1c34`: the Potency entry was “inactive”.

As for `CC(C)c1ccc2c(c1)CC[C@H]1[C@](C)(CN)CCC[C@]21C`, the Potency result is “inactive”.

Consider `Clc1ccccc1C(c1ccccc1)(c1ccccc1)n1ccnc1`, for which the Potency result is “inactive”.

With `O=[N+]([O-])c1ccccc1Nc1ccccc1`, the Potency entry is “inactive”.

`CCCCCCCCOC(=O)c1ccc(O)cc1`: the Potency entry was “inactive”.

On to `O=C(Nc1cccc(C(F)(F)F)c1)c1cc(Br)cc(Br)c1O`, for which the Potency is 3.86 µM (active).

On to `O=C1c2c(O)ccc(Nc3ccc(CCO)cc3)c2C(=O)c2c([N+](=O)[O-])ccc(O)c21`, for which the Potency entry is “inactive”.

Take `COc1cccc2c1C(=O)c1c(O)c3c(c(O)c1C2=O)C[C@@](O)(C(=O)CO)C[C@@H]3O[C@H]1C[C@H](N)[C@H](O[C@@H]2CCCCO2)[C@H](C)O1`: the Potency was 11.9 µM (active).

For the molecule `CCCCN1CCCC[C@H]1C(=O)Nc1c(C)cccc1C`, the Potency result is “inactive”.

In the case of `CSc1ccc(/C=C2/C(C)=C(CC(=O)O)c3cc(F)ccc32)cc1`, the Potency result is “inactive”.

`Fc1ccc([C@@H]2CCNC[C@H]2COc2ccc3c(c2)OCO3)cc1`: the Potency entry was “inactive”.

Take `CN(C)[C@@H]1C(=O)C(C(N)=O)=C(O)[C@@]2(O)C(=O)C3=C(O)c4c(O)cccc4C[C@H]3C[C@@H]12`: the Potency entry is “inactive”.

Turning to `CC(C)(C)C1CCC(CC2=C(O)c3ccccc3C(=O)C2=O)CC1` (stereo not given), the Potency entry is “inactive”.

With `N=C1N=C(N)c2cc3ccccc3cc21`, the Potency entry is “inactive”.

Take `CNCc1cc(F)ccc1Oc1ccc(Cl)c(Cl)c1`: the Potency entry is “inactive”.

Consider `CS(=O)(=O)CCNCc1ccc(-c2ccc3ncnc(Nc4ccc(OCc5cccc(F)c5)c(Cl)c4)c3c2)o1`, for which the Potency result was “inactive”.

Take `Cc1ccc(O)c(C(C)(C)C)c1`: the Potency result is “inactive”.

`CCCCCCCCNC(C)C(O)c1ccc(SC(C)C)cc1` (stereo not given): the Potency entry is “inactive”.

For the molecule `Cc1onc(-c2c(Cl)cccc2Cl)c1C(=O)N[C@@H]1C(=O)N2[C@@H]1SC(C)(C)[C@@H]2C(=O)O`, the Potency entry is “inactive”.

`C/C(=C(/OCCOc1ccc(Cl)cc1)c1ccc(Cl)cc1Cl)n1ccnc1`: the Potency result was “inactive”.

Regarding `O=[N+]([O-])c1cc(Cl)c(Cl)c(Cl)c1Cl`, the Potency entry was “inactive”.

In the case of `CCC(C)(C)C1CCCCC1OC(C)=O` (stereo not given), the Potency result was “inactive”.

As to `CCC1=C[C@@H]2CN(C1)Cc1c([nH]c3ccccc13)[C@@](C(=O)OC)(c1cc3c(cc1OC)N(C)[C@H]1[C@@](O)(C(=O)OC)[C@H](OC(C)=O)[C@]4(CC)C=CCN5CC[C@]31[C@@H]54)C2`, the Potency entry is “inactive”.

As for `CCc1cc(Cc2cc(CC)c(N)c(CC)c2)cc(CC)c1N`, the Potency result is “inactive”.

For the molecule `COc1c(C)c2c(c(O)c1C/C=C(\C)CCC(=O)O)C(=O)OC2`, the Potency result is “inactive”.

Consider `C/C=C1/C(=O)C[C@H]2[C@@H]3CCC4=CC(=O)CC[C@]4(C)[C@H]3CC[C@]12C`, for which the Potency result was “inactive”.

As for `CC(=O)N1CCN(c2ccc(OC[C@H]3CO[C@](Cn4ccnc4)(c4ccc(Cl)cc4Cl)O3)cc2)CC1`, the Potency result is “inactive”.

With `N/C(=N\N=C\c1ccc(Cl)cc1)N/N=C/c1ccc(Cl)cc1`, the Potency entry was “inactive”.

`COc1cc(/C=C/C(=O)O[C@H]2CC[C@]34C[C@]35CC[C@]3(C)[C@@H]([C@H](C)CCC=C(C)C)CC[C@@]3(C)[C@@H]5CC[C@H]4C2(C)C)ccc1O`: the Potency entry was “inactive”.

Regarding `CCCCCCCCCCCCCC[P+](CCCC)(CCCC)CCCC` (tested in a mixture with another compound), the Potency result was “inactive”.

In the case of `OCCCCCCCCCCCCBr`, the Potency entry was “inactive”.

For the origin of these results see PubChem BioAssay (Tox21).
